{"source": "ChEMBL document CHEMBL3988442", "about": "“University of Dundee, Small-Polar-MMV Screening Library” (2021)", "note": "About 13,000 (27%) of roughly 48,000 compounds showed an effect of 50% or more. The list shows a part of the results.", "data": [{"test_system": "Wolbachia pipientis", "assay": "Anti-Wolbachia Cell-Based Screen", "type": "functional", "set-up": "scale not given: in the data most compounds retested in dose-response had high values", "conditions": "5 µM", "units": {"Percent Effect": "%"}, "values": [{"compound": "O=C(NCc1ccccc1)N1CCc2ncnc(NC3CC3)c2CC1", "Percent Effect": 108.7}, {"compound": "CC(C)c1cnc(CN2CCCC(c3ccn[nH]3)C2)o1", "note": "(configuration not stated)", "Percent Effect": -28.34}, {"compound": "COc1c(CNCc2cccc(C(=O)N(C)C)c2)c(C)nn1C", "Percent Effect": 120.7}, {"compound": "Cc1n[nH]c(SCCNC2CCN(c3nc4ccccc4s3)CC2)n1", "Percent Effect": -0.1074}, {"compound": "COc1ccc(F)cc1C(C(=O)O)N1CCCN(C2CCCC2)CC1", "note": "(configuration not stated)", "Percent Effect": 11.4}, {"compound": "CCN(CC)C(CNC(=O)c1ccc(S(C)(=O)=O)cc1)c1ccco1", "note": "(configuration not stated)", "Percent Effect": 12.65}, {"compound": "CCOCc1ccccc1NC(=O)NC1CCN(C(=O)OCC)CC1", "Percent Effect": 14.37}, {"compound": "COc1cccc(-c2cc(NCCO)nc3[nH]ccc23)n1", "Percent Effect": 17.98}, {"compound": "CS(=O)(=O)N1C[C@@H]2CC[C@H](C1)N(C/C=C/c1ccc(F)cc1)C2", "Percent Effect": -3.791}, {"compound": "O=C(NCCNc1cnccn1)NCC1CCS(=O)(=O)C1", "note": "(configuration not stated)", "Percent Effect": -2.4}, {"compound": "CCOc1cc2c(cc1CCC(=O)O)CCC2", "Percent Effect": -9.267}, {"compound": "CCc1ccc(CN2CCC3(CC(C(=O)NCC(C)C)=NO3)C2)o1", "note": "(configuration not stated)", "Percent Effect": 102}, {"compound": "COCCn1cc(-c2cc(C(=O)N3CCCC3)c3ccccn23)nc1C", "Percent Effect": -3.651}, {"compound": "Cc1nn(C)c(C)c1NC(=O)CNC(c1ccccc1)C1CCCC1", "note": "(configuration not stated)", "Percent Effect": -3.756}, {"compound": "CC(C)CC1(C(=O)NCCc2nncn2C2CC2)CCC1", "Percent Effect": -4.64}, {"compound": "O=C(NC1CCCN(CCc2ccccc2)C1)c1ccccn1", "note": "(configuration not stated)", "Percent Effect": 90.98}, {"compound": "CC1CCN(C(=O)CN(Cc2ccco2)C2CC2)CC1", "Percent Effect": 16.65}, {"compound": "CC(=O)NC1CCCN(C(=O)NCc2cccnc2-n2cccn2)C1", "note": "(configuration not stated)", "Percent Effect": -5.614}, {"compound": "O=C(NCCc1ccncc1)[C@@H]1CC[C@@H]2[C@@H](CCN2Cc2ccco2)O1.O=C(O)C(F)(F)F.O=C(O)C(F)(F)F", "Percent Effect": -6.425}, {"compound": "CC(C)N1CCC(CC(=O)NCCc2cc(O)ncn2)CC1", "Percent Effect": -16.23}, {"compound": "CSc1ccccc1NC(=O)CCC(=O)N(C)C1CCN(C)CC1", "Percent Effect": 6.723}, {"compound": "CCc1ncncc1C(=O)NCCN1CCC(C)CC1", "Percent Effect": 6.983}, {"compound": "COc1ccccc1CC1CCCN(CC(=O)N2CCOCC2)C1", "note": "(configuration not stated)", "Percent Effect": 1.243}, {"compound": "CNC(=O)C1CCN(C(=O)NCc2ccc(-c3ccn[nH]3)cc2)CC1", "Percent Effect": 139.8}, {"compound": "COCCN(Cc1coc(-c2cccc(Cl)c2)n1)C1CC1", "Percent Effect": 9.963}, {"compound": "COCC(=O)N1CCC2(CCCN(Cc3cnn(C)c3)C2)C1", "note": "(configuration not stated)", "Percent Effect": 0.82}, {"compound": "CSCC[C@@H](CO)n1ccnc1-c1ccc(C)o1", "Percent Effect": -18.99}, {"compound": "CCC1=N[C@@]2(CC[C@@H]3CN(C(=O)NCC(C)C)C[C@@H]32)C(=O)N1CC1CC1", "Percent Effect": 11.23}, {"compound": "COc1cccc(CN(Cc2ccco2)Cc2cnc(C)n2C)c1.O=C(O)CC(O)(CC(=O)O)C(=O)O", "Percent Effect": 133.7}, {"compound": "CCN(CC)CCC(=O)NCc1cc2n(n1)CCN(C(=O)N(C)C)C2", "Percent Effect": -4.405}, {"compound": "CCc1nc(C)ncc1C(=O)N1CC(C)CN(C)c2ccccc21", "note": "(configuration not stated)", "Percent Effect": -1.529}, {"compound": "COC1CN(C(=O)NC2CCCC2)CCC(=O)N(C)c2ccccc21", "note": "(configuration not stated)", "Percent Effect": 116.2}, {"compound": "Cc1nc(CN2CCN(CC3CCOC3)Cc3cccnc32)cs1.O=C(O)C(F)(F)F.O=C(O)C(F)(F)F.O=C(O)C(F)(F)F", "note": "(configuration not stated)", "Percent Effect": -0.3757}, {"compound": "O=C1CN(Cc2nnc(-c3ccc(Cl)cc3)o2)CCN1", "Percent Effect": -10.36}, {"compound": "Cc1nnsc1C(=O)N1CCN(C(=O)C2CCC2)[C@@H]2CS(=O)(=O)C[C@@H]21", "Percent Effect": 2.369}, {"compound": "Cc1ccc(-c2c[nH]c([C@@H]3COCCN3Cc3cccnc3)n2)cc1", "Percent Effect": -11}, {"compound": "Cc1ccc(OCC(=O)Nc2cnccc2SCCCO)cc1C", "Percent Effect": -7.18}, {"compound": "CCC(C)(C)NC(=O)Cn1cc(C(N)=O)c(-c2ccccc2)n1", "Percent Effect": -8.057}, {"compound": "COc1ncc(C(=O)N2CCC(c3nc(C)n4ccsc34)CC2)cn1", "Percent Effect": 120.4}, {"compound": "CN(Cc1nnc2n1CCC2)S(=O)(=O)c1ccc(Br)cc1Cl", "Percent Effect": 10.86}, {"compound": "CC(C)C(NC(=O)NCCNc1ccccn1)c1cccs1", "note": "(configuration not stated)", "Percent Effect": -3.383}, {"compound": "CCc1cc(N2CCN(C(C)=O)CC2)n2nc(C)c(C)c2n1", "Percent Effect": -3.628}, {"compound": "CCOc1ncccc1NC(=O)NC1CCN(C(=O)C2CC2)CC1", "Percent Effect": 105.1}, {"compound": "O=C(Cc1ccc2c(c1)CCC2)NCCNc1ncccn1", "Percent Effect": 11.75}, {"compound": "Cn1cccc1C(=O)OCCNC(=O)c1ccccc1", "Percent Effect": -6.195}, {"compound": "Cn1cc(CNC2CC3(CCN(S(C)(=O)=O)CC3)c3ccccc32)cn1.O=C(O)C(F)(F)F", "note": "(configuration not stated)", "Percent Effect": 94.6}, {"compound": "CC(=O)c1ccc(NC(=O)N[C@H](C(=O)O)C(C)C)cc1", "Percent Effect": 99.56}, {"compound": "Cc1nc2ccccc2c(=O)n1CCC(=O)N1CCSCC1", "Percent Effect": -8.454}, {"compound": "CC(C(=O)NC1CC1)S(=O)(=O)c1cc2c(cc1Cl)OCCO2", "note": "(configuration not stated)", "Percent Effect": -15.14}, {"compound": "Cc1ccc(Cc2cnc(C3CCNCC3)cn2)cc1.Cl", "Percent Effect": 94.42}, {"compound": "O=C(c1cccc(Cn2ccnc2)c1)N1CCCC(n2ccnc2)C1", "note": "(configuration not stated)", "Percent Effect": 0.5166}, {"compound": "O=C(NC1CC1)N1CCOCC2(C1)CN(c1ccccc1)C(=O)CO2", "note": "(configuration not stated)", "Percent Effect": 106.4}]}]}
